This is part of a sample that, as a whole, favours compounds with a hit. Of some 83,000 tested, about 20% had one in any assay.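 In brief: 96-well plates, 48 h treatment, single concentration, percent growth endpoint.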 Unmarked numbers belong to inactive results. Activity calls are given as the source filed them. How the source made its calls: active means growth percent below 10; inactive means the rest.
What follows are compounds tested on MDA-MB-468 breast (assay: NCI-60 one-dose screen, 48 h (100 = growth as untreated, 0 = no growth, -100 = all killed)). Details: 10 µM unless noted.

Row | Structure (SMILES) | growth
1 | CC(/C=C1\SC(=S)N(CC(=O)NC(Cc2c[nH]c3ccccc23)C(=O)O)C1=O)=C\c1ccccc1 (stereo not given) | 95.1%
2 | COc1ccc2nc3ccccc3c(NCCNCC(C)O)c2c1 (stereo not given) | -24.6% (active)
3 | COc1ccc2[nH]c(=O)c(/C=N/Nc3nc(-c4ccccc4)cs3)c(O)c2c1 | 87.6%
4 | Nc1nc(N)c(N=Nc2ccc(C(=O)O)cc2)c(N)n1 | 114%
5 | C[C@@H]1N=C(c2ccc(Br)cc2)Nc2nc3ccccn3c2C1=O | -0.502% (active)
6 | Cc1ccc(C(=O)NN2C(=O)/C(=C/C=C/c3ccco3)SC2=S)cc1 | 71%
7 | COc1cc2c(cc1O)CCN1C[C@@H](CC(C)C)[C@@H](O)C[C@@H]21 | 103%
8 | CC(C)Nc1cc(-c2c[nH]c(C(=O)N[C@H](CO)c3cccc(Cl)c3)c2)c(Cl)cn1 | 43.6%
9 | N=c1c2ccccc2nc2n1CCCCC2 | 103%
10 | O=C1NCCS(=O)(=O)/C1=C\C=C\c1cccc(C(F)(F)F)c1 | 17.9%
11 | O=C(Nc1ccc(Cl)c(C(F)(F)F)c1)c1ccc(Nc2ccc(Cl)nn2)cc1 | 41.3%
12 | CC1COCC(C)N1C1=C(Cl)C(=O)c2ccccc2C1=O (stereo not given) | -92% (active)
13 | O=Nc1ccc2ccccc2c1O | 68.3%
14 | COc1ccc(C2c3ccccc3NC(=O)N2C2CCN(C)CC2)c(OC)c1 (stereo not given) | 88.3%
15 | Cc1ncc(C(=O)Nc2ccc(CN3CCN(C)CC3)c(C(F)(F)F)c2)cc1C#Cc1cnc(N)cc1C#N | 68.2%
16 | O=C(Nc1ccc(Nc2ccncc2)cc1)c1ccc([N+](=O)[O-])cc1 | -28.1% (active)
17 | C#Cc1ccccc1NC(=O)c1sc2nc3c(cc2c1N)CCCCC3 | 119%
18 | COC(=O)C(C)NC1=C(Cl)C(=O)C(NC(C)C(=O)OC)=C(Cl)C1=O (stereo not given) | 63.6%
19 | CCOC(=O)C(Cc1ccc(OC)cc1)C(=O)OCC | 55.3%
20 | COc1cc(-c2nc3sccn3c2-c2ccnc(NCCNS(=O)(=O)c3ccccc3)n2)ccc1F | 40.2%

Row | Structure (SMILES) | growth
21 | COc1ccc(OC)c(/C=C/C(=O)N/N=C/c2ccc(Cl)cc2)c1 | -4.03% (active)
22 | O=[N+]([O-])c1ccc(N/N=C/c2ccccc2O)nc1 | 10.3%
23 | COc1cc(/C=C/c2cc(/C=C/c3ccc(O)c(OC)c3)n(C(=O)c3ccccc3Br)n2)ccc1O | 2.97% (active)
24 | Cc1ccc(C(=O)N/N=C/c2ccc3c(c2)OCO3)cc1 | 101%
25 | Cc1c2cnccc2c(C)c2c1c1cc(O)ccc1n2C(C)C | 24.3%
26 | CC(C)(C)NC(C1=CC(C)(C)c2ccccc2C1=O)c1ccccc1 (stereo not given) | -100% (active)
27 | COc1ccc([N+](=O)[O-])c(/C=C/C(=O)c2ccccn2)c1 | 74.4%
28 | Nc1c2c(c(O)c3c1=C(CO)C=N3)=NCCS2=O (stereo not given) | -79.6% (active)
29 | Cc1nc2ccccc2n1-c1ncnc2c1CC(C)c1ccccc1N2C (stereo not given) | 80.9%
30 | O=C(Nc1ccccc1)c1sc(-c2ccccc2)cc1O | 107%
31 | CCCCCCCCCCCCCCCCNC(=O)OC(C)C | 36.1%
32 | Cc1[nH]c(C(=O)Nc2cccc(OC3CCNCC3)c2)c(Cl)c1Cl | 40.9%
33 | COc1ccc2sc3c(NCCCNCCO)nc4ccccc4c3c(=O)c2c1 | 30.9%
34 | CC(C)C[C@H](C(=O)N[C@@H](C)C(N)=O)N1CC=CCN(O)S1(=O)=O | 109% [5 µM]
35 | O=C(NCCNc1cc(-c2cn(-c3ccccc3)nc2-c2cccc(O)c2)ccn1)Nc1ccccc1 | 64.9%
36 | COc1cccc(-c2nc3sccn3c2-c2ccnc(NCCNS(=O)(=O)c3ccc(F)cc3)c2)c1 | 19.2%
37 | CN1CCN(c2cc3c(cc2F)c(=O)c(C(=O)O)cn3-c2ccc(F)cc2)CC1 | 110%
38 | Fc1ccc(-c2nc(Nc3ccc(-c4nc5ccccc5[nH]4)cc3)nc(N3CCOCC3)n2)cc1 | -84% (active)
39 | COc1ccc(-c2cc(-c3ccc(Nc4ccnc5cc(Cl)ccc45)cc3)nc(N3CCOCC3)n2)cc1 | 42.1%
40 | COc1cccc(/C=C/C(=O)c2cc3c(N)c(C(=O)Nc4ccccc4)sc3nc2C)c1 | 15.3%

Reference: PubChem BioAssay (NCI)
